PubChem BioAssay AID1159580 (chemical genetic matrix, 2015)
Screen size: about 5,500 compounds; about 2,000 (36%) were called active. Roughly 18% stayed inconclusive and do not appear here. The list shows a part of the results. Values without a mark were called inactive. Cut-off read from the data, not from the text of the source: active = normalized growth mostly below about 0.91 (no sharp cut-off); inconclusive = no clear call, values can overlap the other calls; inactive = mostly above about 0.92.

Assay: chemical genetic growth profiling, strain panel (AID 1159580);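 note: tested at 20 µM; growth read once vehicle control cultures reached saturation at 30 °C; 1 = growth at the plate median or of vehicle wells; lower values mean less growth of the strain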
Conditions: S. cerevisiae deletion strains, growth OD
[1] = locus YJR075W, strain HOC1, hits give low values
[2] = locus YMR263W, strain SAP30, hits give low values
[3] = locus YNL153C, strain GIM3, hits give low values
[4] = locus YPL055C, strain LGE1, hits give low values
[5] = locus YDL101C, strain DUN1, hits give low values
[6] = locus YHR030C, strain SLT2, hits give low values

With `O=C1c2ccccc2-c2n[nH]c3cccc1c23` the normalized growth (locus YAL040C, strain CLN3, hits give low values) was 0.674 (active), the normalized growth (locus YDR363W, strain ESC2, hits give low values) was 0.906 and the normalized growth (locus YER002W, strain NOP16, hits give low values) was 0.982. The normalized growth [1] was 0.827 (active), the normalized growth [2] was 0.981 and the normalized growth [3] was 0.345 (active). For the same compound, the normalized growth (locus YNL175C, strain NOP13, hits give low values) was 0.621 (active), the normalized growth (locus YNL197C, strain WHI3, hits give low values) was 0.826 (active) and the normalized growth (locus YNL224C, strain SQS1, hits give low values) was 0.654 (active). The normalized growth (locus YOR083W, strain WHI5 (second series), hits give low values) was 0.504 (active) and the normalized growth [4] was 0.727 (active).
Compound `O=S(=O)(Oc1ccc(-c2csnn2)cc1)c1ccccc1Cl` has a normalized growth (locus YAR019C, strain CDC15, hits give low values) of 0.965, a normalized growth (locus YBL105C, strain PKC1, hits give low values) of 0.98 and a normalized growth (locus YBR135W, strain CKS1, hits give low values) of 0.966. It also gave a normalized growth (locus YBR136W, strain MEC1, hits give low values) of 0.963, a normalized growth (locus YBR160W, strain CDC28, hits give low values) of 0.971 and a normalized growth (locus YDL017W, strain CDC7, hits give low values) of 0.974. The normalized growth (locus YDL028C, strain MPS1, hits give low values) was 0.968, the normalized growth [5] was 0.956 and the normalized growth (locus YDL108W, strain KIN28, hits give low values) was 0.967. It also gave a normalized growth (locus YDL132W, strain cdc53, hits give low values) of 0.971, a normalized growth (locus YDL214C, strain PRR2, hits give low values) of 0.939 and a normalized growth (locus YDR052C, strain DBF4, hits give low values) of 0.978. It also gave a normalized growth (locus YDR054C, strain cdc34, hits give low values) of 0.979, a normalized growth (locus YDR226W, strain ADK1, hits give low values) of 0.969 and a normalized growth (locus YDR477W, strain SNF1, hits give low values) of 0.94. The normalized growth (locus YER123W, strain YCK3, hits give low values) was 0.915, the normalized growth (locus YER133W, strain GLC7, hits give low values) was 0.939 and the normalized growth (locus YFL009W, strain cdc4, hits give low values) was 0.973. It also gave a normalized growth (locus YFL029C, strain CAK1, hits give low values) of 0.963, a normalized growth (locus YFR003C, strain YPI1, hits give low values) of 0.972 and a normalized growth (locus YFR019W, strain FAB1, hits give low values) of 0.913. For the same compound, the normalized growth (locus YFR028C, strain CDC14, hits give low values) was 0.957, the normalized growth (locus YGR040W, strain KSS1, hits give low values) was 0.934 and the normalized growth (locus YGR052W, strain FMP48, hits give low values) was 0.969. It also gave a normalized growth (locus YGR092W, strain DBF2, hits give low values) of 0.935, a normalized growth [6] of 0.907 and a normalized growth (locus YHR079C, strain IRE1, hits give low values) of 0.929. The normalized growth (locus YHR082C, strain KSP1, hits give low values) was 0.948, the normalized growth (locus YHR205W, strain SCH9, hits give low values) was 0.946 and the normalized growth (locus YIL147C, strain SLN1, hits give low values) was 0.968. The normalized growth (locus YJL095W, strain BCK1, hits give low values) was 0.936, the normalized growth (locus YJL128C, strain PBS2, hits give low values) was 0.938 and the normalized growth (locus YJL157C, strain FAR1, hits give low values) was 0.947. The normalized growth (locus YJR016C, strain ILV3, hits give low values) was 0.978, the normalized growth (locus YJR066W, strain TOR1 (second series), hits give low values) was 0.909 and the normalized growth (locus YJR066W, strain TOR1, hits give low values) was 0.921. For the same compound, the normalized growth (locus YKL048C, strain ELM1, hits give low values) was 0.988, the normalized growth (locus YKL067W, strain YNK1, hits give low values) was 0.933 and the normalized growth (locus YKL101W, strain HSL1, hits give low values) was 0.951. For the same compound, the normalized growth (locus YKL193C, strain SDS22, hits give low values) was 0.967, the normalized growth (locus YKL203C, strain TOR2, hits give low values) was 0.989 and the normalized growth (locus YLR113W, strain HOG1, hits give low values) was 0.854 (active). It also gave a normalized growth (locus YLR133W, strain CKI1, hits give low values) of 0.947, a normalized growth (locus YLR403W, strain SFP1, hits give low values) of 0.927 and a normalized growth (locus YML070W, strain DAK1, hits give low values) of 0.922. The normalized growth (locus YMR001C, strain CDC5, hits give low values) was 0.968, the normalized growth (locus YMR205C, strain PFK2 (second series), hits give low values) was 0.941 and the normalized growth (locus YMR277W, strain FCP1, hits give low values) was 0.965. The normalized growth (locus YNL006W, strain LST8, hits give low values) was 0.981, the normalized growth (locus YNL020C, strain ARK1, hits give low values) was 0.973 and the normalized growth (locus YNL161W, strain CBK1, hits give low values) was 0.969. The normalized growth (locus YNL183C, strain NPR1, hits give low values) was 0.896, the normalized growth (locus YNL207W, strain RIO2, hits give low values) was 0.971 and the normalized growth (locus YNL222W, strain SSU72, hits give low values) was 0.975. For the same compound, the normalized growth (locus YNL307C, strain MCK1 (second series), hits give low values) was 0.96, the normalized growth (locus YOL078W, strain AVO1, hits give low values) was 0.974 and the normalized growth (locus YOL136C, strain PFK27, hits give low values) was 0.916. The normalized growth (locus YOR061W, strain CKA2, hits give low values) was 0.923, the normalized growth (locus YOR119C, strain RIO1, hits give low values) was 0.964 and the normalized growth (locus YOR231W, strain MKK1, hits give low values) was 0.906. It also gave a normalized growth (locus YOR329C, strain SCD5, hits give low values) of 0.966, a normalized growth (locus YPL031C, strain PHO85, hits give low values) of 0.946 and a normalized growth (locus YPL153C, strain RAD53, hits give low values) of 0.956. For the same compound, the normalized growth (locus YPL204W, strain HRR25, hits give low values) was 0.931, the normalized growth (locus YPL209C, strain IPL1, hits give low values) was 0.975 and the normalized growth (locus YPL256C, strain CLN2, hits give low values) was 0.881. The normalized growth (locus YPR025C, strain CCL1, hits give low values) was 0.968, the normalized growth (locus YPR106W, strain ISR1, hits give low values) was 0.961 and the normalized growth (locus YPR111W, strain DBF20, hits give low values) was 0.964. The normalized growth (strain NNK1, hits give low values) was 0.96 and the normalized growth (strain TSCII, hits give low values) was 0.995.
`N/C(=N/OC(=O)c1ccccc1)c1ccc(-c2csnn2)cc1` gave a normalized growth (locus YAL013W, strain DEP1, hits give low values) of 0.998, a normalized growth (locus YBR229C, strain ROT2, hits give low values) of 0.988 and a normalized growth [5] of 0.984. It also gave a normalized growth (locus YDL134C, strain PPH21, hits give low values) of 1.01, a normalized growth (locus YDR150W, strain NUM1, hits give low values) of 0.965 and a normalized growth (locus YEL061C, strain CIN8, hits give low values) of 0.991. It also gave a normalized growth (locus YGR078C, strain PAC10, hits give low values) of 1, a normalized growth [6] of 1.08 and a normalized growth (locus YHR087W, strain rtc3, hits give low values) of 0.993. The normalized growth (locus YJL187C, strain SWE1, hits give low values) was 1.02, the normalized growth (locus YJR043C, strain POL32, hits give low values) was 1.01 and the normalized growth [1] was 1.02. For the same compound, the normalized growth (locus YLR039C, strain RIC1, hits give low values) was 1.03, the normalized growth (locus YLR058C, strain SHM2 (second series), hits give low values) was 1 and the normalized growth (locus YLR085C, strain ARP6, hits give low values) was 1.01. For the same compound, the normalized growth (locus YLR262C, strain YPT6, hits give low values) was 1.01, the normalized growth (locus YML094W, strain GIM5, hits give low values) was 0.993 and the normalized growth (locus YMR219W, strain ESC1, hits give low values) was 1. The normalized growth [2] was 1.03, the normalized growth [3] was 1 and the normalized growth (locus YNL298W, strain CLA4 (second series), hits give low values) was 1.01. For the same compound, the normalized growth (locus YNL322C, strain KRE1, hits give low values) was 1.01, the normalized growth (locus YNR030W, strain Alg12, hits give low values) was 1 and the normalized growth (locus YOL006C, strain TOP1, hits give low values) was 1.07. It also gave a normalized growth [4] of 0.905, a normalized growth (locus YPL241C, strain CIN2, hits give low values) of 1 and a normalized growth (locus YPR135W, strain CTF4, hits give low values) of 1.04.
